Screening data (PubChem)
Peg3 prom inh-1 = reduces Peg3 promoter-driven luciferase expression in HeLa. HeLa PEG-Prom luciferase reporter, luminescence, overnight. inhibition, % at 20 µM. 1.7% of 360,000 active;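 active = inhibition of at least 50% at 20 µM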
TWEAK Fn14 block = blocks TWEAK-Fn14 interaction in a reporter cell assay; 2% of 360,000 active; TWEAK-stimulated Fn14 reporter cells, luciferase luminescence, 8 h; inhibition, % at 10 µM; in the data active = inhibition above about 50%
TROY signal inh = blocks TROY-dependent signaling in reporter cells; inhibition, % at 10 µM; Q293 LMP1-TROYcd NF-kB luciferase reporter, 4 h; 0.98% of 360,000 active;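 active = compounds whose plate-normalised and pattern-corrected inhibition of the luciferase reporter signal at the single screening dose is 50% or more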
CF NFkB inh = cystic fibrosis NF-kB activation inhibition; 0.86% of 360,000 active; KKLEB NF-kB-GFP reporter, PAF-induced, GFP fluorescence overnight; inhibition, % at 5 µM;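 active = at least 50% inhibition at 5 µM, scaled per plate between neutral and stimulator controls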;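 also: PAF is a Pseudomonas aeruginosa culture filtrate used as stimulus; plate controls were PAF-stimulated DMSO wells for no effect and unstimulated DMSO wells for full effect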
HIF-2a block = inhibitors of HIF-2a; 786-0 RCC cells HIF-2a reporter, luciferase luminescence, overnight; inhibition, % at 18.8 µM; 0.72% of 360,000 active; AID 624352;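 active = inhibition of the luminescence signal of 40% or more relative to plate controls, in a single-dose primary screen at 18.75 µM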
KKLEB cytotox = CF airway cell cytotoxicity counter-screen; KKLEB CF airway cells viability, ATPlite luminescence, overnight; active compounds read low; cells stimulated with P. aeruginosa culture filtrate; activity change (cytotoxicity), % at 5 µM; 0.36% of 360,000 active;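 active = corrected activity change at or below -50% at 5 µM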
Peg3 prom inh-2 = confirmation of Peg3 promoter inhibitors | inhibition, % at 20 µM | shares compounds with Peg3 prom inh-1 | HeLa PEG-Prom luciferase reporter, luminescence, overnight | 84% of 1,300 active;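 active = at 20 µM dose, 40% or more inhibition averaged across four replicates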
Numbers without * were called inactive; . = no result given. The list is not random: actives were taken first. Their share in the collection is about 4%.

SMILES	Peg3 prom inh-1	TWEAK Fn14 block	TROY signal inh	CF NFkB inh	HIF-2a block	KKLEB cytotox	Peg3 prom inh-2
COc1ccc(NC(=O)c2cc3c(Cl)nc4ccccc4c3s2)c(OC)c1	52.4*	-43.0	6.6	-2.6	7.7	-6.7	15.1
Cc1cc(C(=O)N/N=C/c2cccc([N+](=O)[O-])c2)c(C)n1-c1ccccc1	-155.1	-5.7	5.0	2.3	-140.4	-7.2	.
N=c1n(CCN2CCCC2)c2ccccc2n1CC(O)c1ccc(Cl)c(Cl)c1 (configuration not stated)	114.8*	-35.7	7.5	20.4	14.7	-21.7	98.5*
COc1ccc(S(=O)(=O)Nc2ccc3c(c2)C(=O)N([C@H](C)CO)C[C@H](C)[C@@H](CN(C)S(=O)(=O)c2cccs2)O3)cc1	-13.6	-33.4	-7.1	-24.5	-16.6	0.0	.
NS(=O)(=O)c1ccc(CCNc2nn3c(-c4ccc(F)c(Cl)c4)cnc3s2)cc1	66.5*	56.1*	42.2	42.0	33.8	-12.0	95.1*
COC(=O)c1ccc(CNC(=O)Cn2cnc3c(NCc4ccccc4)ncnc32)cc1	63.3*	-37.2	2.8	-13.7	-4.1	2.9	47.1*
OC(Cc1cccc(Br)c1)c1ncc(-c2ccccc2C(F)(F)F)[nH]1 (configuration not stated)	13.5	-6.5	11.0	8.1	1.7	-7.3	.
O=C(C1CC=CCC1)N1CCN(S(=O)(=O)c2ccc(F)cc2)CC1 (configuration not stated)	4.9	0.9	-9.9	2.9	6.5	7.6	.
Cc1ccc(C)c(N2CCN(C3C(=O)Nc4ccccc4-n4nnnc43)CC2)c1 (configuration not stated)	.	.	.	.	3.1	.	.
CCC(=O)N1CCc2cc(S(=O)(=O)NCCc3ccc(S(N)(=O)=O)cc3)ccc21	-11.2	8.8	-13.0	-0.3	11.9	5.4	.
COc1ccccc1NC(=O)Nc1nc(C(N)C(C)C)cs1 (configuration not stated)	-30.7	-4.2	11.7	34.0	-40.0	-26.7	.
CN1CCC(N(C)C(=O)/C=C/c2cn(-c3ccccc3)nc2-c2cccs2)CC1	76.8*	-11.7	-14.2	11.0	4.1	-11.3	93.5*
Cc1cc(C(=O)COC(=O)C2=COCCO2)c(C)n1-c1ccccc1	59.6*	103.1*	87.1*	-0.2	14.4	-19.2	72.5*
CSc1nnc(NC(=O)c2ccc3c(c2)OCO3)s1	52.0*	91.8*	71.1*	-8.3	-12.9	0.1	15.0
O=C(c1ccc(Cl)cc1)N1CCN(c2ccc([N+](=O)[O-])c(NCc3cccnc3)c2)CC1	55.0*	1.6	25.0	4.8	33.2	-0.1	48.6*
COc1ccc(C2c3ccc4ccccc4c3Oc3ncn(CCCO)c(=N)c32)cc1 (configuration not stated)	65.1*	-8.9	6.5	17.8	-3.7	-15.8	86.2*
Cc1c(C(=O)NCc2ccccc2C(F)(F)F)sc(=O)n1Cc1ccc(Cl)c(Cl)c1	31.1	24.5	8.5	11.0	-2.4	0.7	.
COc1cc(NC(=O)c2cccc(C)c2)ccc1NC(=O)c1cc2ccccc2o1	59.5*	42.3	49.3	43.1	12.1	-33.6	50.2*
COCCNC(=O)/C(C#N)=C/C=C/c1ccccc1[N+](=O)[O-]	52.5*	46.1	-22.9	-35.9	3.6	0.0	14.3
CC(C)NC(=O)C1(C)CSCC(=O)N1CCOc1ccccc1 (configuration not stated)	.	.	.	.	4.8	.	.
C#CCN(C[C@@H]1[C@@H](OC(=O)NCc2ccc(OC)c(OC)c2)[C@@H](OC(=O)NCc2ccc(OC)c(OC)c2)Cn2c(=O)ccc(=O)n21)S(=O)(=O)c1ccc(C)cc1	24.0	7.2	10.1	42.6	33.2	-18.6	.
O=C(NN=Cc1c(F)c(F)c(F)c(F)c1F)c1ccc(NS(=O)(=O)c2cccs2)cc1	57.0*	44.2	0.1	35.2	11.8	-20.9	37.1
COc1cc([N+](=O)[O-])cc(/C=N/NC(=O)C(O)(c2ccccc2)c2ccccc2)c1O	14.5	2.4	14.7	13.3	12.0	-7.2	.
Cc1ccc(-n2cc(CNCCCn3ccnc3C)c(-c3ccc(F)cc3)n2)cc1	111.8*	0.5	-33.4	24.0	-5.0	-18.7	98.4*
Cc1cc(C(=O)COC(=O)c2nccnc2N)c(C)n1C	-112.3	2.5	4.0	13.0	-50.6	-0.2	.
SMILES	Peg3 prom inh-1	TWEAK Fn14 block	TROY signal inh	CF NFkB inh	HIF-2a block	KKLEB cytotox	Peg3 prom inh-2
CCC(=O)NC(c1cccs1)c1cc([N+](=O)[O-])c2cccnc2c1O (configuration not stated)	52.7*	11.2	0.9	25.8	5.1	-5.1	53.5*
CC(C)C[C@H]1CN([C@@H](Cc2ccccc2)CN2CCC[C@H]2CN2C(=O)C(=O)NC[C@@H]2Cc2ccc(O)cc2)C(=O)C(=O)N1CCc1ccccc1	.	47.5	1.1	.	5.7	.	.
COc1cc(-c2cc(C(=O)Nc3ccccc3N3CCOCC3)c3ccccc3n2)cc(OC)c1OC	39.9	24.7	22.6	1.8	-6.6	0.0	.
N#Cc1ccsc1NC(=O)CSc1ncn[nH]1	-22.0	8.3	-9.1	6.8	-58.1	10.1	.
CC(=O)Nc1ccccc1P(=O)(c1ccccc1)c1ccccc1OC(C)=O (configuration not stated)	16.3	13.4	-3.7	1.7	15.9	3.2	.
COc1ccc(-c2nc3c(c(SCC(=O)N4CCOCC4)n2)Cc2c(CO)cnc(C)c2O3)cc1	53.7*	25.0	-3.1	6.6	1.9	1.0	40.2*
CCC(CC)c1nnc(NC(=O)c2cc([N+](=O)[O-])ccc2N2CCOCC2)s1	6.2	-33.0	-32.0	2.5	-7.7	-14.5	.
COC(=O)c1cccc(NS(=O)(=O)c2cccs2)c1C	2.3	6.7	-11.4	-5.3	-26.8	4.7	.
CSCCC(NC(=O)c1ccccc1Cl)C(=O)NCC(c1ccc(F)cc1)N1CCOCC1 (configuration not stated)	9.3	-1.5	-12.1	-1.2	7.1	2.9	.
COC(=O)c1c(N)sc(C(=O)NCCc2ccccc2)c1C	78.1*	99.4*	75.9*	-3.7	66.2*	-19.8	64.8*
Cc1noc(NS(=O)(=O)c2ccc(NS(=O)(=O)c3ccc(C(C)(C)C)cc3)cc2)c1C	11.2	-7.3	-11.4	1.1	9.8	9.3	.
O=C(CN(c1ccc(Cl)cc1)S(=O)(=O)c1ccc(Cl)c([N+](=O)[O-])c1)NCCc1ccccc1	86.8*	-5.1	-21.2	-8.7	6.9	-0.8	31.1
O=C(CCNS(=O)(=O)c1ccccc1)OCc1ccc([N+](=O)[O-])cc1	3.6	10.9	-1.3	-12.1	16.8	4.8	.
COc1cc(CNc2ncnc3c2ncn3[C@H]2CN(Cc3ccc(Cl)cc3)C[C@@H](CO)O2)cc(OC)c1OC	2.5	-5.7	-0.6	-17.4	3.7	9.4	.
CC(=O)NC(c1ccc(C(C)C)cc1)c1ccc2cccnc2c1O (configuration not stated)	56.7*	13.6	14.0	-8.0	11.9	5.2	69.9*
N/C(=N\OC(=O)c1ccccc1)C(C(=O)NOC(=O)c1ccccc1)C1CCCCC1 (configuration not stated)	86.3*	-4.8	-47.9	-4.6	-153.6	2.0	96.7*
